Assay results: the supplement of paper PMC8728848
The full list was thinned out, with the strongest signals kept by preference.

Tests used:
Assay in all cases: glycan array binding signal (z-score within array); higher = stronger binding
Settings in all cases: glycan notation: IUPAC condensed, linker removed
Gal3S4S(b1-4)GlcNAc = system: Gal3S4S(b1-4)GlcNAc
Procedure, shortened: (§1)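 Arrays were curated from the Consortium for Functional Glycomics database, 3228 in total, and kept only where the protein sequence was available. Binding is expressed as a within-array Z-score. This score was averaged across arrays of the same protein sequence at different concentrations or buffers and across linkers, and negative values can be read as non-binding.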

Gal6P(b1-4)GlcNAc = system: Gal6P(b1-4)GlcNAc
Procedure, shortened: as §1

Gal6S(b1-3)GlcNAc6S = system: Gal6S(b1-3)GlcNAc6S
Procedure, shortened: as §1

Gal6S(b1-3)GlcNAc = system: Gal6S(b1-3)GlcNAc
Procedure, shortened: as §1

Gal6S(b1-4)Glc6S = system: Gal6S(b1-4)Glc6S
Procedure, shortened: as §1

Gal6S(b1-4)Glc = system: Gal6S(b1-4)Glc
Procedure, shortened: as §1

[1] = system: GalNAc(b1-3)Gal(a1-6)Gal(b1-4)Glc
Procedure, shortened: as §1

[2] = system: GalNAc(b1-3)Gal(a1-4)Gal(b1-4)GlcNAc
Procedure, shortened: as §1

GalNAc(b1-4)Gal(b1-4)Glc = system: GalNAc(b1-4)Gal(b1-4)Glc
Procedure, shortened: as §1

[3] = system: GalNAc(b1-4)GlcNAc(b1-2)Man(a1-3)[GalNAc(b1-4)GlcNAc(b1-2)Man(a1-6)]Man(b1-4)GlcNAc(b1-4)GlcNAc
Procedure, shortened: as §1

Gal3S6S(b1-4)GlcNAc6S = system: Gal3S6S(b1-4)GlcNAc6S
Procedure, shortened: as §1

GalNAc(a1-3)Gal = system: GalNAc(a1-3)Gal
Procedure, shortened: as §1

GalNAc(b1-3)GlcNAc = system: GalNAc(b1-3)GlcNAc
Procedure, shortened: as §1

GalNAc(b1-3)GalNAc = system: GalNAc(b1-3)GalNAc
Procedure, shortened: as §1

[4] = system: GalNAc(b1-4)GlcNAc(b1-3)GalNAc(b1-4)GlcNAc
Procedure, shortened: as §1

Gal4S6S(b1-4)GlcNAc = system: Gal4S6S(b1-4)GlcNAc
Procedure, shortened: as §1

[5] = system: GalNAc(a1-3)GalNAc(b1-3)Gal(a1-4)Gal(b1-4)Glc
Procedure, shortened: as §1

Gal6S(b1-4)GlcNAc = system: Gal6S(b1-4)GlcNAc
Procedure, shortened: as §1

GalNAc(b1-6)GalNAc = system: GalNAc(b1-6)GalNAc
Procedure, shortened: as §1

## Epa22
Gal3S4S(b1-4)GlcNAc
  glycan array binding signal (z-score): -0.476
Gal6P(b1-4)GlcNAc
  glycan array binding signal (z-score): -0.491
Gal6S(b1-3)GlcNAc6S
  glycan array binding signal (z-score): 2.55
Gal6S(b1-3)GlcNAc
  glycan array binding signal (z-score): 1.89
Gal6S(b1-4)Glc6S
  glycan array binding signal (z-score): 7.08
Gal6S(b1-4)Glc
  glycan array binding signal (z-score): 1.51
[1]
  glycan array binding signal (z-score): -0.822

## AgI/IIC123-GFP (Streptococcus mutans)
Gal3S4S(b1-4)GlcNAc
  glycan array binding signal (z-score): -0.466
[2]
  glycan array binding signal (z-score): 1.61
GalNAc(b1-4)Gal(b1-4)Glc
  glycan array binding signal (z-score): -0.438
[3]
  glycan array binding signal (z-score): -0.272

## AgI/II Vhelical-GFP (Streptococcus mutans)
Gal3S6S(b1-4)GlcNAc6S
  glycan array binding signal (z-score): 1.08
GalNAc(a1-3)Gal
  glycan array binding signal (z-score): -0.061
GalNAc(b1-3)GlcNAc
  glycan array binding signal (z-score): -0.152

## LcI (Legionella pneumophila)
Gal3S6S(b1-4)GlcNAc6S
  glycan array binding signal (z-score): -0.439
GalNAc(b1-3)GalNAc
  glycan array binding signal (z-score): -0.554
[4]
  glycan array binding signal (z-score): -0.365

## SiiE (Salmonella typhimurium), A0A0H3NVH0
Gal4S6S(b1-4)GlcNAc
  glycan array binding signal (z-score): -0.799
[5]
  glycan array binding signal (z-score): -1.13

## SpGH101 (Streptococcus pneumoniae), Q8DR60
Gal6S(b1-3)GlcNAc
  glycan array binding signal (z-score): -0.229

## BambL (Burhholderia ambifaria), Q0B4G1
Gal6S(b1-4)GlcNAc
  glycan array binding signal (z-score): -0.314
[1]
  glycan array binding signal (z-score): -0.314
GalNAc(b1-4)Gal(b1-4)Glc
  glycan array binding signal (z-score): -0.316

## Actinohivin (Actinomycete K97)
GalNAc(a1-3)Gal
  glycan array binding signal (z-score): -0.192
GalNAc(b1-6)GalNAc
  glycan array binding signal (z-score): -0.188
